About 7,900 targets were measured; listed, in parts, are those with a hit and a random draw of the rest. About 0.6% of all pairs of compound and target were hits. A number with no mark means an inactive call.
Key:
Experiment in all cases: log2 fold change, soluble protein after heating vs DMSO (PISA); higher = thermal stabilisation; K562 cells, 10 uM, 30 min; active = over 0.2 and 3.5 SD of the protein, either way, in both replicates (recomputed)
[1] = compound: C#Cc1cccc(Nc2ncnc3cc(OCCOC)c(OCCOC)cc23)c1 [erlotinib]
Outline: (§1)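 Values are thermal stability changes relative to control samples and are taken from duplicates. They are stated as log2 fold changes. Before quantification by TMTpro 16plex LC-MS/MS with equalised channel sums, K562 cells at 2×10^6 cells/mL were treated with 10 μM compound for 30 min, heated in aliquots for 3 min across 48°C-58°C, pooled, extracted in PBS with 0.5% NP-40 at 4°C, and centrifuged at 21,000xg for 90 min to give the soluble supernatant.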

[2] = compound: C/C(=N\NC(=O)C1=CC(=CC=C1)S(=O)(=O)N2CCOCC2)/C3=C(C=CC(=C3)Cl)O
Outline: as §1

[3] = compound: C1=CC(=C(C=C1Cl)C2=NC3=NC=CN=C3C(=N2)NC4=CC=NC=C4)F
Outline: as §1

[4] = compound: C1=CC(=CC=C1C2=NC3=C(N2)C=C(C=C3)C(=O)N)OC4=CC=C(C=C4)Cl
Outline: as §1

[5] = compound: C1=CC2=C(C=CC(=C2)/C=C\3/C(=O)NC(=NCC4=CC=CS4)S3)N=C1
Outline: as §1

[6] = compound: C1=CC2=NC=CN=C2C=C1/C=C/3\C(=O)NC(=O)S3
Outline: as §1

[7] = compound: C1=CC=C(C=C1)C2=NC(=C(N2)C3=CC=NC=C3)C4=CC(=C(C=C4)Cl)O
Outline: as §1

[8] = compound: C1=CC=C2C(=C1)C3=NNC4=CC=CC(=C43)C2=O
Outline: as §1

[9] = compound: C1CCN(C1)C(=O)NC2=CC=CC(=C2)NC3=NC=C(C(=N3)NCCC4=CN=CN4)Br
Outline: as §1

[10] = compound: C1CN(CCC1(CC2=CC=C(C=C2)Cl)N)C3=NC=NC4=C3C=CN4
Outline: as §1

Sequence of UniProt Q5T8P6 (Q5T8P6 whole entry, looked up): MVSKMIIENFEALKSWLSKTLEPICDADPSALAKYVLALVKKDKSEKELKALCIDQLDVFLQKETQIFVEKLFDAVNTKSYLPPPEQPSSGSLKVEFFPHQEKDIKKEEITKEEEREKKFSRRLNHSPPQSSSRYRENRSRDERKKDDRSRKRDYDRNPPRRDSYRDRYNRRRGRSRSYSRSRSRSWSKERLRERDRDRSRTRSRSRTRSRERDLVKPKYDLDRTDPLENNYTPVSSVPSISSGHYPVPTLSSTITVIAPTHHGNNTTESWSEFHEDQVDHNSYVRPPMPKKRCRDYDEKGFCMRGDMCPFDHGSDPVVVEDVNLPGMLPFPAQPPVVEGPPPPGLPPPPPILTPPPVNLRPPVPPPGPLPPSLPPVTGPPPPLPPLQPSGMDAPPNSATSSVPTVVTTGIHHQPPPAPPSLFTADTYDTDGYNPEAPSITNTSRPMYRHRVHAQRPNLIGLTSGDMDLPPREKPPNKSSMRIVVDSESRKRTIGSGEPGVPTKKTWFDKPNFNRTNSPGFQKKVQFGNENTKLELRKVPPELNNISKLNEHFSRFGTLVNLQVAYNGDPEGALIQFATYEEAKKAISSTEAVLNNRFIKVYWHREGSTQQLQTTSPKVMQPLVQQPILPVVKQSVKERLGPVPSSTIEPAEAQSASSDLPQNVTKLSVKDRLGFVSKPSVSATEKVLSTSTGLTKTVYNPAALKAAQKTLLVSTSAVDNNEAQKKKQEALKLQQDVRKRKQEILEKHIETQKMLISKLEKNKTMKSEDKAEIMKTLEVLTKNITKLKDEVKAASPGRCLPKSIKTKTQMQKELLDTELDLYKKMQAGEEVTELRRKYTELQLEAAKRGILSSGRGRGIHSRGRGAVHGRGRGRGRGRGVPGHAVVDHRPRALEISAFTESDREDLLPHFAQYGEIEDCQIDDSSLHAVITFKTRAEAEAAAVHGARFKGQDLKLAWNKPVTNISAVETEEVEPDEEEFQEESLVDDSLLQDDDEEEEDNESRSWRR
Sequence of UniProt Q9NTJ5 (Q9NTJ5 whole entry, looked up): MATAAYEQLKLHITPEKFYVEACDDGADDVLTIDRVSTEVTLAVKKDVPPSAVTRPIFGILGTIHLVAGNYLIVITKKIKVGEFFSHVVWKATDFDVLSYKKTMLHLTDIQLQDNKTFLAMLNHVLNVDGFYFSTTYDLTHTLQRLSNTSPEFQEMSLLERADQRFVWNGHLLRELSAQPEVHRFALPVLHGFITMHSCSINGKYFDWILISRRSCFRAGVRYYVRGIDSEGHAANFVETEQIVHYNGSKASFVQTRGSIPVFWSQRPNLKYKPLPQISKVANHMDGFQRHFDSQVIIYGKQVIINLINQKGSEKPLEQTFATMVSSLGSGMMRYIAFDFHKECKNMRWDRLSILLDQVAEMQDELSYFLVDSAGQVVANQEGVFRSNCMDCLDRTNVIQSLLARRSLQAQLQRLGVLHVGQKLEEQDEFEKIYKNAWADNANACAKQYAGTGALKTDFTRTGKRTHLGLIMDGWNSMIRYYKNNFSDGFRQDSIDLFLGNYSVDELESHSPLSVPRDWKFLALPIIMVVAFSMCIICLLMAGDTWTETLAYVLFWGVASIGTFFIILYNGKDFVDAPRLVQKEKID
Sequence of UniProt Q86X27 (Q86X27 whole entry, looked up): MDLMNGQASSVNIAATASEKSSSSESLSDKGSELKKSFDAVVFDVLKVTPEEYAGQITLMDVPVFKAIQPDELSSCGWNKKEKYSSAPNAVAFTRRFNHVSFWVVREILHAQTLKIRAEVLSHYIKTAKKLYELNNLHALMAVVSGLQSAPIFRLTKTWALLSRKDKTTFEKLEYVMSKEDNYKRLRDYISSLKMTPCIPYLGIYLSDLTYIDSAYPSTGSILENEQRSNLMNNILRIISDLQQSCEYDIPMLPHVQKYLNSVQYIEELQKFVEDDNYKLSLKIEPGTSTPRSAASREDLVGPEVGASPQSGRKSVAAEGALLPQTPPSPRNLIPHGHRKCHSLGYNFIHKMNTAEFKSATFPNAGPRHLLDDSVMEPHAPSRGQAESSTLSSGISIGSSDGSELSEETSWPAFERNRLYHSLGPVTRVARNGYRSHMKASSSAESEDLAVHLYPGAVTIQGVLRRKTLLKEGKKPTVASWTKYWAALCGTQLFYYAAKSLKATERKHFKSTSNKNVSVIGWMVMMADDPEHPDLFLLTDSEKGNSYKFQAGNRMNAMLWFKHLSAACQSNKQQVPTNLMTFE
Sequence of UniProt P06400 (P06400 whole entry, looked up): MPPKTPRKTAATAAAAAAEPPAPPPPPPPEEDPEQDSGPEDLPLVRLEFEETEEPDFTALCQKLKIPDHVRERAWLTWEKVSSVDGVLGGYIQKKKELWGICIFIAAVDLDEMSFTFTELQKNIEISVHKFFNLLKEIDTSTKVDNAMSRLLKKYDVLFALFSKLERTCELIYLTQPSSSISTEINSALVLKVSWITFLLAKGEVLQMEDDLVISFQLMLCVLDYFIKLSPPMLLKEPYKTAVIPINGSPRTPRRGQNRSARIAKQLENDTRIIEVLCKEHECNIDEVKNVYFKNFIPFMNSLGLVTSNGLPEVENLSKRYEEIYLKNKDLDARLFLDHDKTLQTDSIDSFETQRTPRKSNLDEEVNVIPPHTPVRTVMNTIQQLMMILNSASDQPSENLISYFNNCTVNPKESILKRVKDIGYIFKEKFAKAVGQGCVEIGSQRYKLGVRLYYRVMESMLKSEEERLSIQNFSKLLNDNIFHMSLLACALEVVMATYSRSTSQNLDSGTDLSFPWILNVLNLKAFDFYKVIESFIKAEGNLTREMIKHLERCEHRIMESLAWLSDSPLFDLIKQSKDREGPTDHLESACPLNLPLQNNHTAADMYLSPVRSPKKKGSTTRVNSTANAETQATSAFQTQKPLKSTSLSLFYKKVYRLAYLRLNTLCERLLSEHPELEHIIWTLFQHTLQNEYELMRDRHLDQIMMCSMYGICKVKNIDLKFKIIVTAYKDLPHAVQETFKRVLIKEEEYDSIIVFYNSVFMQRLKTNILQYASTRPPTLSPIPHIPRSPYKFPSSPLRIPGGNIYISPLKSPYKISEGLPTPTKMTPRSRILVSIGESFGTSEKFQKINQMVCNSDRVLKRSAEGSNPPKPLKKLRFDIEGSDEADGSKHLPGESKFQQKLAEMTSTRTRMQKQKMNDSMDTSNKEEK
Sequence of UniProt Q9Y3L5 (Q9Y3L5 whole entry, looked up): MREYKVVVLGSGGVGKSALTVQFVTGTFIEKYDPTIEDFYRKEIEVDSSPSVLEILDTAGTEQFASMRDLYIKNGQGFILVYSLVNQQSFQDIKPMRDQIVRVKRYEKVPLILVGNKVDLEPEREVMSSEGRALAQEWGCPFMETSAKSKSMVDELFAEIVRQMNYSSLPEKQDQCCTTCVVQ
Sequence of UniProt Q9HB40 (Q9HB40 whole entry, looked up): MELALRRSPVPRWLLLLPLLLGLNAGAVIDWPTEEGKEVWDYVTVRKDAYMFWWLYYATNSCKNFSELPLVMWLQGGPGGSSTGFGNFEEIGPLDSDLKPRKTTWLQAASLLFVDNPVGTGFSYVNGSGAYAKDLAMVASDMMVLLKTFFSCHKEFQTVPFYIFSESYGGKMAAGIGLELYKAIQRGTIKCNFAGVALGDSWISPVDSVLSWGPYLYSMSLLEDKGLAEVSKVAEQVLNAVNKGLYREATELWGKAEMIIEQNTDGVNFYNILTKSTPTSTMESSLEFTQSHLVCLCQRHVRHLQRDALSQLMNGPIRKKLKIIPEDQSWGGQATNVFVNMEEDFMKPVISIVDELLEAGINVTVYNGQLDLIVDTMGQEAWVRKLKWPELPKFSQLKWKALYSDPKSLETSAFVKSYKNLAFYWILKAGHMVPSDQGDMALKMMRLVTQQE
Sequence of UniProt P04049 (P04049 whole entry, looked up): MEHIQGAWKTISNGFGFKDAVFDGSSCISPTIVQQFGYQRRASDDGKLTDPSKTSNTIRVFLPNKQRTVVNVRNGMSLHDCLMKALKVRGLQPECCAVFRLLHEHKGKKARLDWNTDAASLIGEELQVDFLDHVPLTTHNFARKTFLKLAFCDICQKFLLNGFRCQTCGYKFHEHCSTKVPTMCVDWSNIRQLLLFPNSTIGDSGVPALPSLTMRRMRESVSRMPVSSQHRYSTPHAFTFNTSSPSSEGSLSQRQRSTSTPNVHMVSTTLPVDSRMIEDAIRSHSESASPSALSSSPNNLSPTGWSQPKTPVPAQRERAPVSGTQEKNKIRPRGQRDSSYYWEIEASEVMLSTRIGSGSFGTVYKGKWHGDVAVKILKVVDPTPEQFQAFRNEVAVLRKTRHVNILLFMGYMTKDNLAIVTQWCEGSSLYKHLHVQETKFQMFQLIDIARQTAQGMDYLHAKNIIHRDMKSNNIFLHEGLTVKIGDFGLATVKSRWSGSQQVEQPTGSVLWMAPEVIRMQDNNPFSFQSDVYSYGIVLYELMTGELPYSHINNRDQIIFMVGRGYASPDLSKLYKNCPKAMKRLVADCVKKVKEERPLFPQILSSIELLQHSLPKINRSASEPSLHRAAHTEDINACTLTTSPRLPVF
Sequence of UniProt Q86TU7 (Q86TU7 whole entry, looked up): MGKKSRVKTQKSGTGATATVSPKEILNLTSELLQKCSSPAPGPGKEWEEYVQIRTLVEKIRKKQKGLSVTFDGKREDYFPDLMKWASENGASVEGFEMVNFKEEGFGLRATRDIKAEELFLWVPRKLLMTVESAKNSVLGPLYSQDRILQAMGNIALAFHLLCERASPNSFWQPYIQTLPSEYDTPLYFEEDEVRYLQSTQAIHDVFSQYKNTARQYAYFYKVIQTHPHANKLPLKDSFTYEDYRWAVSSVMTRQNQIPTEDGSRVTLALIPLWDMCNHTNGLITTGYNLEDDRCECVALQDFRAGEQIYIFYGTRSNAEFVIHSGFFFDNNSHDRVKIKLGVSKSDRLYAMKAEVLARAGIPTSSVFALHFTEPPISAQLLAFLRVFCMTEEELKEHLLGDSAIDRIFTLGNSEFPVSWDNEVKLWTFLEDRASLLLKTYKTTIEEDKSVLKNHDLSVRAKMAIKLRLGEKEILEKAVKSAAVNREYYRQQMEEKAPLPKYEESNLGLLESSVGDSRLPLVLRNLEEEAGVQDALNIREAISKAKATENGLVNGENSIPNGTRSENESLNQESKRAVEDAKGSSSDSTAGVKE

Row | Target | log2 fold change [1] | log2 fold change [2] | log2 fold change [3] | log2 fold change [4] | log2 fold change [5] | log2 fold change [6] | log2 fold change [7] | log2 fold change [8] | log2 fold change [9] | log2 fold change [10]
1 | RAB9A (UniProt P51151) | 0.037 | 0.05 | 0.017 | 0.016 | 0.046 | -0.022 | -0.005 | -0.01 | 0.017 | 0.056
2 | SESN2 (UniProt P58004) | 0.154 | 0.108 | -0.039 | -0.003 | 0.016 | 0.007 | -0.009 | -0.008 | -0.041 | -0.109
3 | RAP2C (UniProt Q9Y3L5) | 0.021 | 0.119 | 0.205 | 0.01 | -0.097 | 0.026 | 0.026 | 0.167 | -0.008 | 0.034
4 | SETD3 (UniProt Q86TU7) | 0.01 | -0.007 | 0.04 | 0.009 | 0.06 | 0.002 | 0.031 | 0.004 | -0.015 | 0.044
5 | RB1 (UniProt P06400) | -0.007 | 0.041 | 0.012 | 0.016 | 0.124 | 0.04 | 0.034 | -0.114 | -0.065 | -0.02
6 | SCPEP1 (UniProt Q9HB40) | -0.002 | 0.017 | 0.064 | 0.015 | -0.024 | 0.058 | -0.013 | 0.017 | -0.012 | 0.079
7 | SF3B5 (UniProt Q9BWJ5) | -0.088 | -0.04 | 0.319 | 0.051 | 0.023 | 0.199 | – | 0.107 | -0.104 | -0.002
8 | RRP12 (UniProt Q5JTH9) | 0.074 | -0.3 | -0.172 | 0.028 | -0.04 | 0.038 | 0.166 | 0.205 | 0.079 | 0.054
9 | RAPGEF4 (UniProt Q8WZA2) | 0.271 | -0.636 (active) | 0.057 | 0.053 | 0.19 | 0.029 | – | -0.014 | -0.038 | 0.18
10 | RAD50 isoform 2 (UniProt Q92878) | 0.02 | 0.034 | 0.076 | 0.001 | 0.029 | 0 | 0.02 | 0.015 | -0.034 | 0.029
11 | RTF2 (UniProt Q9BY42) | 0.026 | 0.063 | 0.035 | -0.049 | -0.049 | -0.023 | -0.035 | -0.02 | -0.074 | 0.045
12 | RRAGB (UniProt Q5VZM2) | -0.028 | 0.047 | 0.004 | 0.023 | -0.13 | 0 | 0.021 | 0.082 | -0.048 | 0.037
13 | RALGPS2 (UniProt Q86X27) | -0.43 | -0.07 | -0.321 | 0.037 | -0.079 | 0.111 | – | -0.012 | -0.06 | 0.154
14 | SLC1A5 (UniProt Q15758) | -0.001 | 0.003 | 0.043 | 0.002 | -0.051 | 0.006 | 0.075 | -0.046 | -0.052 | 0.089
15 | RBM33 (UniProt Q96EV2) | 0.017 | 0.04 | -0.022 | -0.011 | 0 | 0.01 | 0.001 | -0.114 | 0.034 | 0.038
16 | SEPTIN5 (UniProt Q99719) | 0.009 | 0.014 | 0.021 | 0.006 | 0.004 | 0.019 | -0.011 | 0.015 | -0.012 | 0.039
17 | SACM1L (UniProt Q9NTJ5) | 0.005 | 0.1 | 0.109 | -0.061 | 0.039 | -0.007 | 0.077 | 0.009 | 0.001 | 0.068
18 | RUFY1 (UniProt Q96T51) | 0.01 | 0.094 | -0.046 | -0.018 | 0.022 | 0.034 | -0.027 | 0 | 0.031 | -0.084
19 | RAF1 isoform 2 (UniProt P04049) | -0.048 | 0.08 | -0.129 | 0.04 | 0.197 | 0.02 | 0.513 (active) | 0.01 | -0.121 | 0.022

Row | Target | log2 fold change [1] | log2 fold change [2] | log2 fold change [3] | log2 fold change [4] | log2 fold change [5] | log2 fold change [6] | log2 fold change [7] | log2 fold change [8] | log2 fold change [9] | log2 fold change [10]
20 | SDC3 (UniProt O75056) | – | -0.135 | -0.015 | – | 0.05 | – | – | -0.157 | -0.139 | 0.203
21 | RNF26 (UniProt Q9BY78) | – | – | – | – | – | -0.08 | -0.073 | – | – | –
22 | RMDN2 isoform 2 (UniProt Q96LZ7) | – | – | – | – | – | – | 0.088 | – | – | –
23 | RPS3A (UniProt D6R9B6) | – | -0.359 | – | – | 0.198 | – | – | -0.243 | 0.303 | 0.034
24 | RPS6KA5 (UniProt O75582) | 0.239 | – | -0.079 | -0.234 | – | – | -0.091 | – | – | –
25 | RNF220 isoform 3 (UniProt Q5VTB9) | -0.109 | -0.021 | – | 0.229 | -0.05 | – | – | -0.055 | – | –
26 | RAD50, A0A494C0Y7 | – | -0.029 | – | – | 0.049 | -0.077 | -0.111 | 0.048 | -0.033 | 0.143
27 | SAP30 (UniProt O75446) | -0.04 | 0.061 | -0.069 | -0.027 | 0.018 | – | – | -0.13 | – | –
28 | RNF41 (UniProt Q9H4P4) | – | 0.043 | – | – | -0.074 | -0.146 | – | -0.002 | – | –
29 | RPS3 (UniProt E9PJN9) | – | – | – | – | – | – | 0.203 | – | 0.021 | -0.151
30 | RBM26 isoform 3 (UniProt Q5T8P6) | – | 0.22 | – | – | -0.079 | – | – | -0.149 | – | –
31 | SDCBP isoform 2 (UniProt O00560) | 0.157 | – | 0.007 | 0.159 | – | 0.009 | -0.299 | – | 0.249 | 0.096
32 | SH2D1B (UniProt O14796) | -0.294 | -0.059 | -0.218 | -0.098 | 0.057 | – | -0.228 | -0.406 | -0.036 | 0.028
33 | S100A10 (UniProt P60903) | – | 0.122 | – | – | 0.194 | 0.052 | – | -0.096 | -0.042 | -0.013
34 | SDHAF4 (UniProt Q5VUM1) | 0 | 0.104 | 0.026 | 0.031 | 0.118 | 0.033 | – | -0.117 | 0.054 | 0.094
35 | SHROOM2 (UniProt Q13796) | 0.266 | -1.03 (active) | 0.095 | -0.361 | 0.069 | -0.021 | – | 0.013 | -0.027 | 0.303
36 | SIK3 (UniProt H0Y4E8) | -0.074 | 0.045 | – | 0.094 | 0.074 | – | -0.163 | -0.099 | 0.051 | 0.15
37 | RUFY3 isoform 3 (UniProt Q7L099) | 0.019 | 0.012 | – | -0.03 | -0.028 | – | 0.011 | 0.065 | -0.075 | -0.07
38 | SCLT1 (UniProt Q96NL6) | – | – | – | – | – | -0.002 | – | – | -0.088 | 0.051

From the supplement of paper PMC10849652
